PubChem BioAssay AID1159580 (chemical genetic matrix, 2015)
Several values for one entry are separate records, joined by “and”; a condition that tells them apart may be missing. Identical values can stand only once. The whole screen tested about 5,500 compounds, of which about 2,000 (36%) were called active. Roughly 18% stayed inconclusive and do not appear here. No stated cut-off is given here; in the data, active means normalized growth mostly below about 0.91 (no sharp cut-off); inconclusive means no clear call, values can overlap the other calls; inactive means mostly above about 0.92. The list shows a part of the results.

Assay: chemical genetic growth profiling, strain panel (AID 1159580);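 further: tested at 20 µM; growth read once vehicle control cultures reached saturation at 30 °C; 1 = growth at the plate median or of vehicle wells; lower values mean less growth of the strain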
Settings: S. cerevisiae deletion strains, growth OD

Measured: normalized growth

Nc1nc2ncc(=O)[nH]c2c(=O)[nH]1
inactive: locus YAL013W, strain DEP1, hits give low values 1 | locus YAL021C, strain ccr4, hits give low values 0.978 | locus YAL026C, strain drs2, hits give low values 0.999 | locus YAL030W, strain snc1, hits give low values 0.98 | locus YBL061C, strain skt5, hits give low values 0.973 | locus YBR009C, strain hhf1, hits give low values 0.995 | locus YBR021W, strain FUR4, hits give low values 0.99 | locus YBR023C, strain chs3, hits give low values 0.979 | locus YBR171W, strain sec66, hits give low values 0.983 | locus YBR229C, strain ROT2, hits give low values 1 | locus YBR231C, strain swc5, hits give low values 0.989 | locus YBR279W, strain paf1, hits give low values 0.984 | locus YCL011C, strain gbp2, hits give low values 0.989 | locus YCL016C, strain dcc1, hits give low values 0.976 | locus YCL029C, strain bik1, hits give low values 0.989 | locus YCL061C, strain MRC1, hits give low values 0.977 | locus YCL069W, strain vba3, hits give low values 0.989 | locus YCR088W, strain abp1, hits give low values 0.972 | locus YDL005C, strain med2, hits give low values 0.965 | locus YDL035C, strain GPR1, hits give low values 1.01 | locus YDL040C, strain nat1, hits give low values 0.986 | locus YDL074C, strain BRE1, hits give low values 1.06 | locus YDL101C, strain DUN1, hits give low values 1 | locus YDL134C, strain PPH21, hits give low values 1 | locus YDL185W, strain tfp1, hits give low values 0.975 | locus YDL192W, strain arf1, hits give low values 0.989 | locus YDR001C, strain nth1, hits give low values 0.972 | locus YDR069C, strain doa4, hits give low values 1.01 | locus YDR101C, strain arx1, hits give low values 0.998 | locus YDR137W, strain rgp1, hits give low values 0.971 | locus YDR150W, strain NUM1, hits give low values 0.997 | locus YDR159W, strain sac3, hits give low values 0.973 | locus YDR162C, strain NBP2, hits give low values 1.01 | locus YDR195W, strain ref2 0.949 | locus YDR297W, strain sur2, hits give low values 0.982 | locus YDR318W, strain mcm21, hits give low values 0.993 | locus YDR334W, strain swr1, hits give low values 0.98 | locus YDR335W, strain msn5, hits give low values 0.978 | locus YDR388W, hits give low values 0.985 | locus YDR392W, strain spt3, hits give low values 0.927 | locus YDR502C, strain sam2, hits give low values 0.996 | locus YEL003W, strain gim4, hits give low values 0.981 | locus YEL037C, strain rad23, hits give low values 0.995 | locus YEL061C, strain CIN8 (second series), hits give low values 0.976 | locus YEL061C, strain CIN8, hits give low values 1 | locus YER015W, strain faa2, hits give low values 1 | locus YER016W, strain bim1, hits give low values 0.984 | locus YER110C, hits give low values 0.976 | locus YER111C, strain swi4, hits give low values 0.957 | locus YER155C, strain BEM2 (second series), hits give low values 0.985 | locus YER155C, strain BEM2, hits give low values 0.993 | locus YER167W, strain BCK2, hits give low values 0.994 | locus YFR010W, strain ubp6, hits give low values 0.977 | locus YGL078C, strain dbp3, hits give low values 0.976 | locus YGL086W, strain mad1, hits give low values 0.989 | locus YGL167C, strain pmr1, hits give low values 0.968 | locus YGL173C, strain kem1, hits give low values 0.981 | locus YGL227W, strain vid30, hits give low values 0.988 | locus YGL240W, strain doc1, hits give low values 1 | locus YGL248W, strain PDE1, hits give low values 1.01 | locus YGL253W, strain hxk2, hits give low values 0.976 | locus YGR078C, strain PAC10, hits give low values 1.03 | locus YGR135W, strain pre9, hits give low values 1.02 | locus YGR229C, strain SMI1, hits give low values 1.04 | locus YGR252W, strain gcn5, hits give low values 1.01 | locus YHR013C, strain ard1, hits give low values 0.946 | locus YHR027C, strain rpn1, hits give low values 0.98 | locus YHR030C, strain SLT2, hits give low values 1 and 0.966 | locus YHR079C, strain IRE1 (second series), hits give low values 0.997 | locus YHR079C, strain IRE1, hits give low values 0.967 | locus YHR094C, strain hxt1, hits give low values 0.965 | locus YHR129C, strain ARP1, hits give low values 1 | locus YHR142W, strain chs7, hits give low values 0.941 | locus YHR200W, strain rpn10, hits give low values 0.988 | locus YIL066C, strain RNR3, hits give low values 1.01 | locus YIL073C, strain SPO22, hits give low values 0.921 | locus YIL125W, strain kgd1, hits give low values 0.981 | locus YIR030C, strain dcg1, hits give low values 0.994 | locus YJL092W, strain hpr5, hits give low values 0.976 | locus YJL095W, strain BCK1 (second series), hits give low values 0.98 | locus YJL095W, strain BCK1, hits give low values 1.06 and 0.983 | locus YJL115W, strain asf1, hits give low values 0.977 | locus YJL129C, strain trk1, hits give low values 0.953 | locus YJL134W, strain LCB3, hits give low values 0.997 | locus YJL154C, strain vps35, hits give low values 0.971 | locus YJL164C, strain tpk1, hits give low values 0.979 | locus YJL166W, strain qcr8, hits give low values 0.982 | locus YJL168C, strain set2, hits give low values 0.988 | locus YJL187C, strain SWE1 (second series), hits give low values 0.999 | locus YJL187C, strain SWE1, hits give low values 0.976 | locus YJR043C, strain POL32, hits give low values 1.01 | locus YJR066W, strain TOR1, hits give low values 0.945
